Our source for the binding signal values is paper PMC7862700, “An all-to-all approach to the identification of sequence-specific readers for epigenetic DNA modifications on cytosine”.

Holding throughout (assay): DAPPL (digital affinity profiling via proximity ligation, sequencing); 10 mM Tris-HCl pH 7.5, 50 mM NaCl, 1 mM DTT, 4% glycerol, room temperature, 30 min; GST-TFs on glutathione beads, 16-mer random dsDNA library, 0.1% formaldehyde crosslink after washing; high values mean tight binding
The target of one test is T1, FLI1 (Homo sapiens, UniProt Q01543 1-452).
T1 sequence: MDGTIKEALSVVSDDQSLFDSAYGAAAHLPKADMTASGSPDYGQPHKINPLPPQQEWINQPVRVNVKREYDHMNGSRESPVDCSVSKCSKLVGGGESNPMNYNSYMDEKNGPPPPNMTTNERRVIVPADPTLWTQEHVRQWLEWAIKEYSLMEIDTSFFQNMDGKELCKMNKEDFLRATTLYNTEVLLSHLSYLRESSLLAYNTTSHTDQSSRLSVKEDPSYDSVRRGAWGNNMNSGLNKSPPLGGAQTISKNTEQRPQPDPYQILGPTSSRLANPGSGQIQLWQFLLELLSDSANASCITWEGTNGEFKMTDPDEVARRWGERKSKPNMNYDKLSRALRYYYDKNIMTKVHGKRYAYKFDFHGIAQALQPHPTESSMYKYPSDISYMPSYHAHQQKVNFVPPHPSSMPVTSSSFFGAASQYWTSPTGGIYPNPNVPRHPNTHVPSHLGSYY
The following applies: protein: recombinant; tags: N-terminal GST; dsDNA, one strand shown. The method, boiled down:
(§1)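 Sequencing on an Illumina NextSeq500 followed washing, crosslinking with 0.1% formaldehyde, proximity ligation (BsaI/T4 ligase, 1 h, 37 °C) and PCR amplification of pools that had been incubated for 30 min at room temperature with 200 nmole of a random double-stranded 16-mer DNA library in Tris/NaCl/DTT/glycerol buffer. Each pool held DNA-barcoded human transcription factors, expressed in yeast as GST fusions and captured on glutathione beads, plus a tag-only sample. Binding signal is a hexamer's read frequency for a factor divided by its frequency in the tag-only sample.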

In the next test the target is T2, ELK1 (Homo sapiens, UniProt P19419 1-428).
T2 sequence: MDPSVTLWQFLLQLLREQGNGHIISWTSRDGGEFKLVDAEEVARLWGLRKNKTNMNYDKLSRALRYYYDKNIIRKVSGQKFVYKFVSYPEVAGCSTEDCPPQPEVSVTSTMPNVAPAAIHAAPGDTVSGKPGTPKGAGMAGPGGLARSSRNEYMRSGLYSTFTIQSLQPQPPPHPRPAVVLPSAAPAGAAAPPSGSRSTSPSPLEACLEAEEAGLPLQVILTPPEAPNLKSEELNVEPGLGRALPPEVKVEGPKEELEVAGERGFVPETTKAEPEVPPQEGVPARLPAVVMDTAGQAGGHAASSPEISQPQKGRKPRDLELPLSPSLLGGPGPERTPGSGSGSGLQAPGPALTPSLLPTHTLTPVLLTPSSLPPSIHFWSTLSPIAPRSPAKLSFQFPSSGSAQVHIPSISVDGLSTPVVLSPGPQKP
The following applies: protein: recombinant; tags: N-terminal GST; dsDNA, one strand shown. The method, boiled down: as §1

A further test has as its target T3, GABPA (Homo sapiens, UniProt Q06546 1-454).
T3 sequence: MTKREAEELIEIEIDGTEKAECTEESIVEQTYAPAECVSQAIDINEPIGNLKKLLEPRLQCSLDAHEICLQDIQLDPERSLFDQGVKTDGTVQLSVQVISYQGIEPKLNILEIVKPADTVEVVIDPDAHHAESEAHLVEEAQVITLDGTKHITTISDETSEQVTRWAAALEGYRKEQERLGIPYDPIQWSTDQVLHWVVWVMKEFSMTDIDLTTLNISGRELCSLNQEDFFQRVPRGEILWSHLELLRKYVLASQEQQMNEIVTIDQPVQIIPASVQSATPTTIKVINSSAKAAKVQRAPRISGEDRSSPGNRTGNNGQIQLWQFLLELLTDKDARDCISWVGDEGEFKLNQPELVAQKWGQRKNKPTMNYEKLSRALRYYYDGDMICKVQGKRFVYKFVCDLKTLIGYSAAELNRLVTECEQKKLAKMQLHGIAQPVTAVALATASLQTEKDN
The following applies: protein: recombinant; tags: N-terminal GST; dsDNA, one strand shown. The method, boiled down: as §1

The next test addresses T4, ERG (Homo sapiens, UniProt P11308 1-479).
T4 sequence: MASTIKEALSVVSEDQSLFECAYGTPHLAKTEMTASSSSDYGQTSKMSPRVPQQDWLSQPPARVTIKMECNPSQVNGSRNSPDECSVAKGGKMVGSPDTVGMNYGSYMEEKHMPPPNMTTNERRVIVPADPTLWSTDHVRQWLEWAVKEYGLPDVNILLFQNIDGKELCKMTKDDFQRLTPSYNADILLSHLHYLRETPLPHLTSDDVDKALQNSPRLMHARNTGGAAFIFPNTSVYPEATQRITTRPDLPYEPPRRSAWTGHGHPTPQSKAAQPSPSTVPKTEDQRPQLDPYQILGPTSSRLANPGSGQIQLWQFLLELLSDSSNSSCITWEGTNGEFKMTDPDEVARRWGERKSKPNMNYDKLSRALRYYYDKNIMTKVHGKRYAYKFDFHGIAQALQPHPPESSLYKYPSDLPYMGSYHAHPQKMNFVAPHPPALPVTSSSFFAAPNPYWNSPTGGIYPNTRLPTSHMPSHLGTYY
The following applies: protein: recombinant; tags: N-terminal GST; dsDNA, one strand shown. The method, boiled down: as §1

In another test the target is ELF1 (Homo sapiens, UniProt P32519 1-619). The conditions noted are these: protein: recombinant; tags: N-terminal GST; dsDNA, one strand shown. The method, boiled down:
as §1

The next test addresses T5, EHF (Homo sapiens, UniProt Q9NZC4 1-300).
T5 sequence: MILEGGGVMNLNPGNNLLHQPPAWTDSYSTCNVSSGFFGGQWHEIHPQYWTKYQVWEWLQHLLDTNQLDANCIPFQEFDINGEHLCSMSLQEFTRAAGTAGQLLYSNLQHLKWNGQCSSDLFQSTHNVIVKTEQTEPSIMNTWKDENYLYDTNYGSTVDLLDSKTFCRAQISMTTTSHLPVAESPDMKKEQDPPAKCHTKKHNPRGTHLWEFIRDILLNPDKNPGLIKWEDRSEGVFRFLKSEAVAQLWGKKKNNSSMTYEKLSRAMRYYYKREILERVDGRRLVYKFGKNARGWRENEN
The following applies: protein: recombinant; tags: N-terminal GST; dsDNA, one strand shown. Summed up: as §1

The target of a further test is SPI1 (Homo sapiens, UniProt P17947 1-270). The conditions noted are these: protein: recombinant; tags: N-terminal GST; dsDNA, one strand shown. Summed up: as §1
For a further test, the target named is SPIB (Homo sapiens, UniProt Q01892 1-262). The following applies: protein: recombinant; tags: N-terminal GST; dsDNA, one strand shown. Summed up: as §1
Sequence of SPIB (Q01892 whole entry): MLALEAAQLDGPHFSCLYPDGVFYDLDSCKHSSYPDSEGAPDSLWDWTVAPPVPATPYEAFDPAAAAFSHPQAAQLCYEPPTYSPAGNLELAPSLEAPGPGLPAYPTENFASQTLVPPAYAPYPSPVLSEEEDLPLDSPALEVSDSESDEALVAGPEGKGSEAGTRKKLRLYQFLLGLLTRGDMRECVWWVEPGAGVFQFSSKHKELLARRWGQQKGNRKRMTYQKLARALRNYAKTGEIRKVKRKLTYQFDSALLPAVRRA
The next test addresses T6, ELK3 (Homo sapiens, UniProt P41970 1-407).
T6 sequence: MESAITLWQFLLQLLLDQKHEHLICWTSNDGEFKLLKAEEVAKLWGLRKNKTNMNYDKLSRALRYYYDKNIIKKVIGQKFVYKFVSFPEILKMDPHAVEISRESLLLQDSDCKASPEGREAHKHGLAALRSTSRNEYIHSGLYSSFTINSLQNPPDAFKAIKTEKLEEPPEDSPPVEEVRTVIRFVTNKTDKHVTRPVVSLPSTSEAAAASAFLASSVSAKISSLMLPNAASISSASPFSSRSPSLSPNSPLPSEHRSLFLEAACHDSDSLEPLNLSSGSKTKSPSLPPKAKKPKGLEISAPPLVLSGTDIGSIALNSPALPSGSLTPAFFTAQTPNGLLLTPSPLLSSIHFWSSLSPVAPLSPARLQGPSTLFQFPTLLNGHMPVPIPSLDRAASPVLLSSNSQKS
The conditions noted are these: protein: recombinant; tags: N-terminal GST; dsDNA, one strand shown. Summed up:
as §1

For another test, the target named is T7, FEV (Homo sapiens, UniProt Q99581 1-238).
T7 sequence: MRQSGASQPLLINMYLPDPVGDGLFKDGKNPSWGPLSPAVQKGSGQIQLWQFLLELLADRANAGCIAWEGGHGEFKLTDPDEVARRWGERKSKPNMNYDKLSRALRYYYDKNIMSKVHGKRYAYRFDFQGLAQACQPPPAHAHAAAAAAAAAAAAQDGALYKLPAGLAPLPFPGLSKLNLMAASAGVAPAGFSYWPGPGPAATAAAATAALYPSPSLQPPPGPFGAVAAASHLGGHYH
The conditions noted are these: protein: recombinant; tags: N-terminal GST; dsDNA, one strand shown. Summed up: as §1

Another test addresses ETV5 (Homo sapiens, UniProt P41161 1-510). The following applies: protein: recombinant; tags: N-terminal GST; dsDNA, one strand shown. Summed up:
as §1

In the next test the target is HSF1 (Homo sapiens, UniProt Q00613 1-529). The conditions noted are these: protein: recombinant; tags: N-terminal GST; chain copies: 3; dsDNA, one strand shown. The method, boiled down:
as §1

For a further test, the target named is T8, SPIC (Homo sapiens, UniProt Q8N5J4 1-248).
T8 sequence: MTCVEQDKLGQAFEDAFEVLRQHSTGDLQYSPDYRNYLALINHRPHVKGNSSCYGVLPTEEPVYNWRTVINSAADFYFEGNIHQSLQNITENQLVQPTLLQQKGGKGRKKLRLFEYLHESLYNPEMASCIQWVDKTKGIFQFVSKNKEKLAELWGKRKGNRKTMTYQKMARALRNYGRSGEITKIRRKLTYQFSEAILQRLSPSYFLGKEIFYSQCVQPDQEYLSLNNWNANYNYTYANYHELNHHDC
The conditions noted are these: protein: recombinant; tags: N-terminal GST; dsDNA, one strand shown. The method, boiled down:
as §1

The target in another test is ELF4 (Homo sapiens, UniProt Q99607 1-663). The conditions noted are these: protein: recombinant; tags: N-terminal GST; dsDNA, one strand shown. Summed up: as §1
Sequence of ELF4 (Q99607 whole entry): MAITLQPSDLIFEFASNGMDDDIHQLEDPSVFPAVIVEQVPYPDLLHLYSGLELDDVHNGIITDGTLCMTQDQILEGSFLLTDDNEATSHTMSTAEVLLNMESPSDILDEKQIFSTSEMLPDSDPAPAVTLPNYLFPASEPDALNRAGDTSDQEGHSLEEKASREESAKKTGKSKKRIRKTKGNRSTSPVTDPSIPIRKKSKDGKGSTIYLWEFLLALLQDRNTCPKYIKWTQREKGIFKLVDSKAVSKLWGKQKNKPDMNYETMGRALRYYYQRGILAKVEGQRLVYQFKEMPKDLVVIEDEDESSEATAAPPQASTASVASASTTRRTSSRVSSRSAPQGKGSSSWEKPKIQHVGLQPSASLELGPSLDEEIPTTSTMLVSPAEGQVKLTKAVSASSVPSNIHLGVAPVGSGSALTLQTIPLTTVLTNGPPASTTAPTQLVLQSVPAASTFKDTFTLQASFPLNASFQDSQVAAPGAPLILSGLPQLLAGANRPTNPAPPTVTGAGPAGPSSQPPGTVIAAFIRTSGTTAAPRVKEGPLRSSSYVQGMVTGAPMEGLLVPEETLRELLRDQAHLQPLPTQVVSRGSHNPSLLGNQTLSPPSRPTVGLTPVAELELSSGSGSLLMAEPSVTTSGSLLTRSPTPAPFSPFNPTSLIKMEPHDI
In a further test the target is T9, ELK4 (Homo sapiens, UniProt P28324-2 1-405).
T9 sequence: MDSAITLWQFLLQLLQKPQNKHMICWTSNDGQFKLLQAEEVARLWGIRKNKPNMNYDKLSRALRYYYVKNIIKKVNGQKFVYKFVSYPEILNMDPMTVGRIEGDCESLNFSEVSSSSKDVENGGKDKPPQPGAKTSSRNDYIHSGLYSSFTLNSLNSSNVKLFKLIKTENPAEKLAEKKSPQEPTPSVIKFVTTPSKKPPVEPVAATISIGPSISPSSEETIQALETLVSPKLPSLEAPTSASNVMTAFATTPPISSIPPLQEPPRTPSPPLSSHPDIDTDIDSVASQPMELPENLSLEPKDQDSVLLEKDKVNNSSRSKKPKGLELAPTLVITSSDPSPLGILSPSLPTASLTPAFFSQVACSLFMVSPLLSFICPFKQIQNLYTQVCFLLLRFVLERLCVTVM
The following applies: protein: recombinant; tags: N-terminal GST; dsDNA, one strand shown. The method, boiled down: as §1

The target of the next test is T10, ETV2 (Homo sapiens, UniProt O00321 1-342).
T10 sequence: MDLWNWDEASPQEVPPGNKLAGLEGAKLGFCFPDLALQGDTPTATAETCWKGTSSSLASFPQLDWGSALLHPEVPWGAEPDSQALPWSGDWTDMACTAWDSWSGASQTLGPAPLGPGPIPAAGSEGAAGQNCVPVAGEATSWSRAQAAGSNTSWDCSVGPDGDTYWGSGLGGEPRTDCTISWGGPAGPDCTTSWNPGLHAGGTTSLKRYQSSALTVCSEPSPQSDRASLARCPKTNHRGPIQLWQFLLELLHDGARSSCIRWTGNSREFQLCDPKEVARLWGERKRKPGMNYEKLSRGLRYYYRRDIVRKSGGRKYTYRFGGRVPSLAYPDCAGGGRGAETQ
The conditions noted are these: protein: recombinant; tags: N-terminal GST; dsDNA, one strand shown. Summed up: as §1

A further test deals with T11, ELF3 (Homo sapiens, UniProt P78545 1-371).
T11 sequence: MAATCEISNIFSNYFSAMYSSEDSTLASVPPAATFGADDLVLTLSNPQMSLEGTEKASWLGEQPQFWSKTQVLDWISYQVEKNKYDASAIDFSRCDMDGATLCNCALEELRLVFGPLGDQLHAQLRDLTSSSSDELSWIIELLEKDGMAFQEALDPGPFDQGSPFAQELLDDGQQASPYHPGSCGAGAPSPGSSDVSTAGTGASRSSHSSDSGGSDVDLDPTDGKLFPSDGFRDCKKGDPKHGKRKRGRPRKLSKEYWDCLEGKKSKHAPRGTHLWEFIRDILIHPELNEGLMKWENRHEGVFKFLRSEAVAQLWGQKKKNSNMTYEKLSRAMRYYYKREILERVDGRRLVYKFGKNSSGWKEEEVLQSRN
The conditions noted are these: protein: recombinant; tags: N-terminal GST; dsDNA, one strand shown. Summed up: as §1

A further test has as its target ETV1 (Homo sapiens, UniProt P50549 1-477). The following applies: protein: recombinant; tags: N-terminal GST; dsDNA, one strand shown. The method, boiled down:
as §1

Sequence of ETV1 (P50549 whole entry): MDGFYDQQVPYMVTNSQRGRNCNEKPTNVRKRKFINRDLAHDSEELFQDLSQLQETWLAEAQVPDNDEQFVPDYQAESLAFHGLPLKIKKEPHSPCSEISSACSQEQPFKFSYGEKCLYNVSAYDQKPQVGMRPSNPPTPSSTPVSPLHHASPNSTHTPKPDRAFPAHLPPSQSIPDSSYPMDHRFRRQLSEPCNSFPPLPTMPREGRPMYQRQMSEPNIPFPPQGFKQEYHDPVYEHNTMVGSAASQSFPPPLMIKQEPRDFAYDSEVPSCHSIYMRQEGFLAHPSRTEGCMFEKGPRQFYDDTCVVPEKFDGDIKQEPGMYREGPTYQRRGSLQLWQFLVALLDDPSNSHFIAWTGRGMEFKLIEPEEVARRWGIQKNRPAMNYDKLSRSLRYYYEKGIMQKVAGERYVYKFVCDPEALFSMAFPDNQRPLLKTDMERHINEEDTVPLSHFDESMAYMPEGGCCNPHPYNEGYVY
Sequence of ETV5 (P41161 whole entry): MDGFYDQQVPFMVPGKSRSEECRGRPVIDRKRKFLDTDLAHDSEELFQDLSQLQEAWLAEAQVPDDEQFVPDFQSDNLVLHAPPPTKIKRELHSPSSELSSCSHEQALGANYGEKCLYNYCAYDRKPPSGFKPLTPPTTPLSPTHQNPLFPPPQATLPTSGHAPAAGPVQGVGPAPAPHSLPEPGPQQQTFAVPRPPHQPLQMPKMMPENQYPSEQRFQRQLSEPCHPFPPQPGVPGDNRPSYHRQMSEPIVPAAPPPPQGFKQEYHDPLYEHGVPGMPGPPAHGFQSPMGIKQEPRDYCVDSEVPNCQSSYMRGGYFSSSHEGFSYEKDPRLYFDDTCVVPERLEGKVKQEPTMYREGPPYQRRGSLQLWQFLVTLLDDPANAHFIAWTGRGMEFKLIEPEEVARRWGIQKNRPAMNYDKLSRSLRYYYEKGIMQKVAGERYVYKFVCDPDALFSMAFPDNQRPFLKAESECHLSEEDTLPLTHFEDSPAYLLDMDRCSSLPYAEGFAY
Sequence of ELF1 (P32519 whole entry): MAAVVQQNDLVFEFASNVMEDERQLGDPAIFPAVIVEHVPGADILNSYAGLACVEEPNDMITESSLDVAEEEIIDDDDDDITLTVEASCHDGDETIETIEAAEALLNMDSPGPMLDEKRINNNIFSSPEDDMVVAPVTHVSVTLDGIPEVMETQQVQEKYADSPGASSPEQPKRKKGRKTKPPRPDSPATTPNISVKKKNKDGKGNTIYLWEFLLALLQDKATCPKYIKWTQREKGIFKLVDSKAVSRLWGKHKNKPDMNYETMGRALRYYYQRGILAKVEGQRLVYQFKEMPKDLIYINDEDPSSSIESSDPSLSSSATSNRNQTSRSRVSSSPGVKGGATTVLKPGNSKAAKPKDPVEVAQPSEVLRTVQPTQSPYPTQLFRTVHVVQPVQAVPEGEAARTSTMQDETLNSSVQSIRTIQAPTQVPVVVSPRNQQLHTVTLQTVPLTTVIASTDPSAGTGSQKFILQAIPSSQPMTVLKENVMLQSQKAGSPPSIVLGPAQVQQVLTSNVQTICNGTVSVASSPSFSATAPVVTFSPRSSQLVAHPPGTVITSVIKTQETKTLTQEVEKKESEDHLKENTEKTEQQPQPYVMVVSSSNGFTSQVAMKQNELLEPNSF
Sequence of HSF1 (Q00613 whole entry): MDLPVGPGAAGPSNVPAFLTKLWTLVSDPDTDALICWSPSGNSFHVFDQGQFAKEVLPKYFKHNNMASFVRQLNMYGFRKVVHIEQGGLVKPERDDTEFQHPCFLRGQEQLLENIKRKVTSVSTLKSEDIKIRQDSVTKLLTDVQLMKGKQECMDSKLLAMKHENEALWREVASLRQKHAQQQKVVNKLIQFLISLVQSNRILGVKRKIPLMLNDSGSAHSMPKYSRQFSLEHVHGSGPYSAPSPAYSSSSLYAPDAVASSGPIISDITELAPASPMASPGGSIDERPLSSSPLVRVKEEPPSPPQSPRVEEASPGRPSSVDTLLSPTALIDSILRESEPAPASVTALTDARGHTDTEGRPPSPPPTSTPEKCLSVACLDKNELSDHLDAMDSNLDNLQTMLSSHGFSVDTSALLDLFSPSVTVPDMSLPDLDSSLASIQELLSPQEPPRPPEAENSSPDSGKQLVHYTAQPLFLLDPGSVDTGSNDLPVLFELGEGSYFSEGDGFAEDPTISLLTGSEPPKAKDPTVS

As for GCCTCA, the binding signal with FLI1 was 1.34 fold enrichment (6-mer frequency, TF over GST control); in the test with ELK1, 1.34 fold enrichment (6-mer frequency, TF over GST control); with GABPA, 1.34 fold enrichment (6-mer frequency, TF over GST control); in the test with ERG, 1.13 fold enrichment (6-mer frequency, TF over GST control); with ELF1, 1.25 fold enrichment (6-mer frequency, TF over GST control); with EHF, 1.17 fold enrichment (6-mer frequency, TF over GST control). Moreover, the binding signal is 1.17 fold enrichment (6-mer frequency, TF over GST control) in the test with SPI1; 1.25 fold enrichment (6-mer frequency, TF over GST control) with SPIB; 1.19 fold enrichment (6-mer frequency, TF over GST control) with ELK3; 1.19 fold enrichment (6-mer frequency, TF over GST control) in the test with FEV; 1.22 fold enrichment (6-mer frequency, TF over GST control) in the test with ETV5; 1.05 fold enrichment (6-mer frequency, TF over GST control) in the test with HSF1. Further, the binding signal in the test with SPIC is 1.21 fold enrichment (6-mer frequency, TF over GST control); in the test with ELF4, 1.2 fold enrichment (6-mer frequency, TF over GST control); with ELK4, 1.13 fold enrichment (6-mer frequency, TF over GST control); with ETV2 it was 1.12 fold enrichment (6-mer frequency, TF over GST control); in the test with ELF3 it was 1.34 fold enrichment (6-mer frequency, TF over GST control); with ETV1, 1.13 fold enrichment (6-mer frequency, TF over GST control).
